Assay in all cases: Spec-seq (EMSA and sequencing of bound and unbound bands); 100 nM BATFx-JUNB, 1 uM dsDNA library, 50 mM K acetate, 20 mM Tris-acetate, 10 mM Mg acetate, 100 ug/ml BSA, pH 7.9, 10% glycerol, 30 min on ice; native 9% PAGE at 4 C; low values mean tight binding
Holding throughout (settings): protein: recombinant;recombinant; tags: N-terminal mCherry-TEV, cleaved off;C-terminal 6His; copies: 1;1; dsDNA, one strand shown

One assay deals with T1, BATF;JUNB (human;human, UniProt Q16520;P17275 1-125;148-347, |).
T1 sequence 1: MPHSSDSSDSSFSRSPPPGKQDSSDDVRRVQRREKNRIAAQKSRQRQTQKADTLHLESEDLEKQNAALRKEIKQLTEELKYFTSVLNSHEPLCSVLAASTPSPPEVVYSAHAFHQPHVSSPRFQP
T1 sequence 2: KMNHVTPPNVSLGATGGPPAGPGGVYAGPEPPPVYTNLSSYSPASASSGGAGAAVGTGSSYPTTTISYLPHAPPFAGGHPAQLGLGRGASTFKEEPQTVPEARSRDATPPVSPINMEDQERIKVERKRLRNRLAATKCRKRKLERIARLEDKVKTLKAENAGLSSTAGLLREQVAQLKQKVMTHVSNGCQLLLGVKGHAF
The method in brief:
(§1)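 The protein, at 100 nM, was incubated with 1 μM double-stranded degenerate DNA library for 30 min on ice in NEB Cutsmart buffer with 10% glycerol, then resolved by native 9% PAGE at 4 °C. Excised bound and unbound bands were PCR-barcoded and Illumina-sequenced, and each sequence's relative binding energy in kT is −ln of its bound/unbound read-count ratio.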

In the next assay the target is T2, BATF2 (bZIP);JUNB (human;human, UniProt Q8N1L9;P17275 1-142;148-347, |).
T2 sequence 1: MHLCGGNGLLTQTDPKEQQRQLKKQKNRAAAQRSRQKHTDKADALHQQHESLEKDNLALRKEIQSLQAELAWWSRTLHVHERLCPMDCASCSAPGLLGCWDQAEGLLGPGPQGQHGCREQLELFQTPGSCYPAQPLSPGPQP
T2 sequence 2: T1 sequence 2
The method in brief: as §1

Another assay concerns the target T3, BATF3;JUNB (human;human, UniProt Q9NR55;P17275 1-127;148-347, |).
T3 sequence 1: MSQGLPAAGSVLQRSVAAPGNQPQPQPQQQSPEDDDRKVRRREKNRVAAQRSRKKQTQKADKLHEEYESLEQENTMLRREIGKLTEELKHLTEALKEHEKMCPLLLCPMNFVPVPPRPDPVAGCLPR
T3 sequence 2: T1 sequence 2
In short, it runs like this: as §1

The values that follow come from publication PMC5869772, “Quantitative profiling of BATF family proteins/JUNB/IRF hetero-trimers using Spec-seq”.

With “GATAGTCTCATTTTCACCCCGTGAAATGCCTCATTTGTTCCATTACAGTATCTGT”, the binding signal stood at 0.532 kT with BATF;JUNB, 1.18 kT in the assay with BATF2 (bZIP);JUNB and 1.01 kT with BATF3;JUNB.
Take “GATAGTCTCATTTTCACCCCGTGAAATGACTGAGTTGTTCCATTACAGTATCTGT”: the binding signal is -0.132 kT in the assay with BATF;JUNB, 0.387 kT with BATF2 (bZIP);JUNB and 0.26 kT with BATF3;JUNB.
For “GATAGTCTCATTTTCACCCCGTGAAATGACTGAATTGTTCCATTACAGTATCTGT”, the binding signal in the assay with BATF;JUNB was -0.087 kT; with BATF2 (bZIP);JUNB, 0.382 kT; with BATF3;JUNB it was 0.179 kT.
Consider “GATAGTCTCATTTTCACCCCGTGAAAATGGGTCATTGTTCCATTACAGTATCTGT”, for which the results for the binding signal with BATF;JUNB, with BATF2 (bZIP);JUNB and with BATF3;JUNB were -0.00523 kT, 0.62 kT and 0.203 kT, respectively.
As to “GATAGTCTCATTTTCACCCCGTGAAATGACGTCGTTGTTCCATTACAGTATCTGT”, the binding signal with BATF;JUNB is -0.291 kT; with BATF2 (bZIP);JUNB it was 0.27 kT; with BATF3;JUNB it was -0.759 kT.
As for “GATAGTCTCATTTTCACCCCGTGAAATGCGTCATTTGTTCCATTACAGTATCTGT”, the binding signal in the assay with BATF;JUNB is -0.941 kT; with BATF2 (bZIP);JUNB it was -0.434 kT; with BATF3;JUNB it was -1.03 kT.
Consider “GATAGTCTCATTTTCACCCCGTGAAACCGAGTCATTGTTCCATTACAGTATCTGT”, for which the binding signal in the assay with BATF;JUNB is -0.617 kT; with BATF2 (bZIP);JUNB it was 0.173 kT; in the assay with BATF3;JUNB, -0.192 kT.
For “GATAGTCTCATTTTCACCCCGTGAAATGAGCCAGTTGTTCCATTACAGTATCTGT”, the results for the binding signal with BATF;JUNB, with BATF2 (bZIP);JUNB and with BATF3;JUNB were 0.487 kT, 1.33 kT and 1.1 kT, respectively.
In the same order, the values of “GATAGTCTCATTTTCACCCCGTGAAATGACATCATTGTTCCATTACAGTATCTGT” are -0.531 kT, -0.296 kT and -1.1 kT.
Take “GATAGTCTCATTTTCACCCCGTGAAAGTAAGTCATTGTTCCATTACAGTATCTGT”: the values for the binding signal in the assay with BATF;JUNB, in the assay with BATF2 (bZIP);JUNB and with BATF3;JUNB were -0.0818 kT, 0.203 kT and -0.041 kT, respectively.
As to “GATAGTCTCATTTTCACCCCGTGAAAAGACGTCATTGTTCCATTACAGTATCTGT”, the binding signal is -0.231 kT in the assay with BATF;JUNB, -0.0139 kT with BATF2 (bZIP);JUNB and -0.682 kT with BATF3;JUNB.
For “GATAGTCTCATTTTCACCCCGTGAAATGACTGACTTGTTCCATTACAGTATCTGT”, the binding signal was -0.088 kT with BATF;JUNB, 0.456 kT with BATF2 (bZIP);JUNB and 0.305 kT with BATF3;JUNB.
For “GATAGTCTCATTTTCACCCCGTGAAACGAGTCATTTGTTCCATTACAGTATCTGT”, the values for the binding signal with BATF;JUNB, with BATF2 (bZIP);JUNB and with BATF3;JUNB were -0.477 kT, 0.283 kT and -0.111 kT, respectively.
For the sequence “GATAGTCTCATTTTCACCCCGTGAAACTGGGTCATTGTTCCATTACAGTATCTGT”, the figures for the binding signal in the assay with BATF;JUNB, in the assay with BATF2 (bZIP);JUNB and with BATF3;JUNB were 0.364 kT, 0.724 kT and 0.562 kT, respectively.
Taken in the same sequence, the figures for “GATAGTCTCATTTTCACCCCGTGAAATGACGTCCTTGTTCCATTACAGTATCTGT” were 0.097 kT, 0.602 kT and -0.0593 kT.
Consider “GATAGTCTCATTTTCACCCCGTGAAATGAGACATTTGTTCCATTACAGTATCTGT”, for which the binding signal in the assay with BATF;JUNB came to 0.216 kT; with BATF2 (bZIP);JUNB, 1.21 kT; with BATF3;JUNB it was 0.604 kT.
Regarding “GATAGTCTCATTTTCACCCCGTGAAATGACCCAGTTGTTCCATTACAGTATCTGT”, the binding signal in the assay with BATF;JUNB came to 0.583 kT; with BATF2 (bZIP);JUNB it was 1.09 kT; with BATF3;JUNB it was 1.02 kT.
Turning to “GATAGTCTCATTTTCACCCCGTGAAATGAGACACTTGTTCCATTACAGTATCTGT”, the values for the binding signal in the assay with BATF;JUNB, with BATF2 (bZIP);JUNB and in the assay with BATF3;JUNB were 0.71 kT, 1.71 kT and 1.3 kT, respectively.
As for “GATAGTCTCATTTTCACCCCGTGAAATAGAGTCATTGTTCCATTACAGTATCTGT”, the binding signal was -0.357 kT with BATF;JUNB, 0.163 kT with BATF2 (bZIP);JUNB and -0.29 kT with BATF3;JUNB.
In the case of “GATAGTCTCATTTTCACCCCGTGAAACGACTCATTTGTTCCATTACAGTATCTGT”, the binding signal was -0.317 kT with BATF;JUNB, 0.616 kT with BATF2 (bZIP);JUNB and 0.267 kT in the assay with BATF3;JUNB.
Taken in the same sequence, the figures for “GATAGTCTCATTTTCACCCCGTGAAAGGAGTCATTTGTTCCATTACAGTATCTGT” were -0.0687 kT, 0.569 kT and 0.243 kT.
In the same order, the values of “GATAGTCTCATTTTCACCCCGTGAAAGTTAGTCATTGTTCCATTACAGTATCTGT” are -0.763 kT, -0.0778 kT and -0.656 kT.
As for “GATAGTCTCATTTTCACCCCGTGAAATGACTCTGTTGTTCCATTACAGTATCTGT”, the binding signal is -0.0517 kT in the assay with BATF;JUNB, 0.667 kT in the assay with BATF2 (bZIP);JUNB and 0.481 kT in the assay with BATF3;JUNB.
For “GATAGTCTCATTTTCACCCCGTGAAATGAGGCACTTGTTCCATTACAGTATCTGT”, the binding signal was found to be 0.813 kT with BATF;JUNB, 1.32 kT with BATF2 (bZIP);JUNB and 1.29 kT with BATF3;JUNB.
Taken in the same sequence, the figures for “GATAGTCTCATTTTCACCCCGTGAAATCACTCATTTGTTCCATTACAGTATCTGT” were -0.257 kT, 0.442 kT and -0.147 kT.
On to “GATAGTCTCATTTTCACCCCGTGAAATGAGCCATTTGTTCCATTACAGTATCTGT”, for which the binding signal with BATF;JUNB was found to be 0.392 kT; in the assay with BATF2 (bZIP);JUNB, 1.26 kT; with BATF3;JUNB, 0.914 kT.
“GATAGTCTCATTTTCACCCCGTGAAAGTCAGTCATTGTTCCATTACAGTATCTGT”: the results for the binding signal with BATF;JUNB, with BATF2 (bZIP);JUNB and with BATF3;JUNB were -0.0489 kT, 0.348 kT and 0.152 kT, respectively.
In the same order, the values of “GATAGTCTCATTTTCACCCCGTGAAATGACGCAATTGTTCCATTACAGTATCTGT” are -0.574 kT, -0.276 kT and -1.27 kT.
On to “GATAGTCTCATTTTCACCCCGTGAAAGAGAGTCATTGTTCCATTACAGTATCTGT”, for which the binding signal with BATF;JUNB is -0.0937 kT; with BATF2 (bZIP);JUNB, 0.318 kT; with BATF3;JUNB, 0.155 kT.
In the same order, the values of “GATAGTCTCATTTTCACCCCGTGAAATGACACATTTGTTCCATTACAGTATCTGT” are -0.137 kT, 0.424 kT and 0.0792 kT.
With “GATAGTCTCATTTTCACCCCGTGAAATGAGACAGTTGTTCCATTACAGTATCTGT”, the results for the binding signal with BATF;JUNB, with BATF2 (bZIP);JUNB and with BATF3;JUNB were 0.654 kT, 1.32 kT and 1.06 kT, respectively.
Taken in the same sequence, the figures for “GATAGTCTCATTTTCACCCCGTGAAATGACGTCATTGTTCCATTACAGTATCTGT” were -1.05 kT, -1.32 kT and -1.75 kT.
Taken in the same sequence, the figures for “GATAGTCTCATTTTCACCCCGTGAAATCACGTCATTGTTCCATTACAGTATCTGT” were -0.743 kT, -0.494 kT and -1.33 kT.
